Pf growth 96h – P. falciparum growth inhibition at 96 hour, primary screen for plastid delayed-death inhibitors. P. falciparum luciferase reporter growth, 96 h. Potency, µM (doses to about 28.7 µM), without a hit: at the highest dose activity change, negative = inhibition, hits mostly inhibitors. hit rate 6.9% among 320,000; note: potency is the fitted concentration of half-maximal effect
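Readout is luminescence from an integrated firefly luciferase in P. falciparum. Red cells, 2% hematocrit and 0.05% parasitemia final, were cultured with compound through two parasite generations (96 hours) at 37 C, 5% CO2.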
Pf growth 48h – inhibits P. falciparum growth in the first generation, 48 h; P. falciparum luciferase growth in erythrocytes, 48 h; Potency, µM (highest dose often 28.7 µM), without a hit: at the highest dose activity change, negative = inhibition, hits mostly inhibitors; hit rate 5.9% among 310,000; AID 504832; note: potency is the fitted concentration of half-maximal effect
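A one-generation exposure of luciferase-tagged malaria parasites in RPMI 1640/Albumax erythrocyte culture, 37 C and 5% CO2. Inhibition is inferred from decreased luminescence after adding detection reagent.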
MARV entry inh – blocks Marburg virus binding to or entry into cells; Marburg virus pseudotyped entry inhibition, cell reporter; Potency, µM (doses to about 37.8 µM), inactives show top-dose activity change, negative = inhibition, hits mostly inhibitors; hit rate 1.8% among 300,000; calls by dose curve; tested in HEK293 cells; note: potency is the fitted concentration of half-maximal effect
HCV inh – HCV inhibition; Huh7.5.1 HCVcc-Cre infection, luciferase reporter, 44 h; Potency, µM (series often up to 41.8 µM), for the others: top-dose activity change, negative = inhibition, hits mostly inhibitors; hit rate 3.4% among 340,000; note: potency is the fitted concentration of half-maximal effect
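HCVcc-Cre virus at an moi near 0.5 was added right after compound to cells cultured 4 h from seeding (1,000 cells/well). Luciferase activity was determined 44 h later, 15 min after substrate addition at RT.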
Lassa entry inh – inhibitors of Lassa virus binding or cell entry. hit rate 1.2% among 300,000. Lassa virus pseudotype entry inhibition, cell reporter. AID 540256. Potency, µM (highest dose often 37.9 µM), for the others: at the top dose activity change, negative = inhibition, usual class: inhibitors; calls by dose curve; tested in HEK293 cells; note: potency is the fitted concentration of half-maximal effect; nearly all actives have a fitted effect of over 50% in size
HCMV antiviral – blocks human cytomegalovirus replication. HFF cells, HCMV-luciferase reporter, 72 h; hits give low values. activity change, negative = inhibition, % at 57.5 µM. hit rate 4.5% among 410,000; in the data active = activity change below about -60%; inconclusive = no clear call, values can overlap the other calls; inactive = above about -39%
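Two compound doses tested in HFFs infected with HCMV-luciferase, MOI 1 PFU/cell, 72 h at 37C. Lysate luminescence read with OneGlo; data normalized against buffer-only and 10uM Salinomycin inhibitor controls.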
Starred values were filed as active, the others as inactive; [ ] = remark or other dose. In the library only some 14% were active in any assay of this set; here they are far more common. Unless noted, calls come from the whole dose curve; as a rule, active = well fitted inhibition curve with a large enough effect; inconclusive = small, poorly fitted or top-dose-only effect, or another doubt; inactive = no such curve, though single readings can be large or run the other way. % is set by controls: 0 for no effect and ±100 for the full control effect.

Screening O=C(Cn1c(-c2ccccc2)c[n+]2ccsc12)c1ccc([N+](=O)[O-])cc1 returned Pf growth 96h inconclusive, Pf growth 48h 11%, MARV entry inh inconclusive, HCV inh 10µM*, Lassa entry inh -17% and HCMV antiviral -99*.
`O=C(O)CCN1C(=O)C2C3C=CC(C2C1=O)C1C(=O)N(CCC(=O)O)C(=O)C31` (stereo not given) gave Pf growth 96h -17%, Pf growth 48h 30%, HCV inh 18% and HCMV antiviral 54.
`O=C(c1ccccc1)c1cc([N+](=O)[O-])ccc1N1CCOCC1` gave Pf growth 96h inconclusive, Pf growth 48h -15%, MARV entry inh inconclusive, HCV inh -8%, Lassa entry inh -21% and HCMV antiviral inconclusive.
Nc1ccn([C@@H]2O[C@H](CNCc3cc(Br)ccc3OCc3ccccc3)[C@@H](O)[C@H]2O)c(=O)n1 was read as HCMV antiviral -9.
For NC(CCc1ccccc1)c1csc(Nc2ccc(C(=O)c3ccccc3)cc2)n1 (stereo not given) the results were HCMV antiviral 4.
`O=S(=O)(c1ccc(Cl)cc1)N1CCN(c2nc(-c3cccs3)nc3ccccc23)CC1` gave Pf growth 96h 1.5µM*, Pf growth 48h 3.7µM*, MARV entry inh -29%, HCV inh -16%, Lassa entry inh -2% and HCMV antiviral 13.
For COc1ccc(CNC(=O)C2CCN(S(=O)(=O)c3ccc(N4CCCC4=O)cc3)CC2)cc1 the results were HCMV antiviral -8.
Screening O=C(NC1CCCCC1)O[C@H]1CC[C@@]23CCCN2C(=O)CCC[C@H]3[C@H]1Cc1ccccc1 returned HCMV antiviral -23.
Screening Cc1nnc(SC(C)C(=O)Nc2ccc3ccccc3c2)n1C (stereo not given) returned Pf growth 96h -6%, Pf growth 48h -18%, HCV inh 11% and HCMV antiviral -11.
Screening CN(C(=O)COC(=O)c1nc(Cl)c(Cl)c(Cl)c1Cl)C1CCS(=O)(=O)C1 (stereo not given) returned Pf growth 96h 51%[1.15 µM], Pf growth 48h 31%[1.15 µM], MARV entry inh inconclusive, HCV inh 10µM*, Lassa entry inh 5.6µM* and HCMV antiviral -99*.
CC(C)NCC(O)c1ccc2ccccc2c1 (stereo not given) was read as Pf growth 96h 4.7µM*, Pf growth 48h 1.5µM*, HCV inh -20% and HCMV antiviral 32.
For COc1cc2c(cc1Nc1nc(Nc3ccsc3C(N)=O)c3cc[nH]c3n1)N(C(=O)CN(C)C)CCC2(C)C the results were Lassa entry inh 0.5µM*.
For COc1ccccc1NNC(=O)c1cc(C(C)(C)C)nn1Cc1ccccc1 the results were Pf growth 96h inconclusive, Pf growth 48h inconclusive, MARV entry inh inconclusive, HCV inh -17%, Lassa entry inh inconclusive and HCMV antiviral 22.
Screening CCOc1ccc(NS(=O)(=O)c2ccc3c(c2)CCCN3C(=O)C2CCC2)cc1 returned Lassa entry inh inconclusive and HCMV antiviral -9.
`COc1cccc(C2CC(c3cccc(Br)c3)n3ncnc3N2)c1` (stereo not given) gave Pf growth 96h 12µM*, Pf growth 48h -5%, MARV entry inh -20%, HCV inh 1%, Lassa entry inh inconclusive and HCMV antiviral 0.
Oc1cc2c(cc1CN1CCN(c3ccccc3)CC1)CCC2 was read as Pf growth 96h 2.6µM*, Pf growth 48h 1.7µM*, MARV entry inh -29%, HCV inh inconclusive, Lassa entry inh 12% and HCMV antiviral -13.
O=C(CC1C(=O)N(Cc2ccccc2)C(=S)N1CCN1CCOCC1)Nc1ccc(F)cc1 (stereo not given) was read as Pf growth 96h -8%, Pf growth 48h 1.9µM*, MARV entry inh 6%[46.1 µM], HCV inh 3%, Lassa entry inh 1% and HCMV antiviral -69*.
Screening NC(=O)c1ccccc1NC(=O)/C=C/c1c(Cl)cccc1Cl returned Pf growth 96h 13µM*, Pf growth 48h 180%, MARV entry inh inconclusive, HCV inh inconclusive, Lassa entry inh 4% and HCMV antiviral 111.
`CCSc1cc(N2CC(C)OC(C)C2)nc(-c2ccccc2Cl)n1` (stereo not given) gave Pf growth 48h 2.1µM*, MARV entry inh -44%, HCV inh inconclusive, Lassa entry inh inconclusive and HCMV antiviral 9.
Screening Nc1cc(-c2ccc(Cl)cc2)nn1-c1ccccc1 returned Pf growth 96h 204%, Pf growth 48h 231%, MARV entry inh inconclusive, HCV inh -2%, Lassa entry inh 4%[46.1 µM] and HCMV antiviral -18.
`O=C(NCc1ccccc1)c1nccnc1CO` gave Pf growth 96h 10µM*, Pf growth 48h -21%[0.00184 µM], MARV entry inh 10%, HCV inh 27%, Lassa entry inh 12% and HCMV antiviral -14.
CC(C)NC(=O)C1(C)CCN1C(=O)c1cccn1C (stereo not given) was read as HCMV antiviral -19.
`COc1cc(NS(=O)(=O)c2cc(Br)cc3c2N(C(=O)C2CC2)CC3)cc(OC)c1` gave Lassa entry inh 3.5µM* and HCMV antiviral 31.
For Cc1ccc(N2C(=O)NC(NC(=O)C(C)(C)C)(C(F)(F)F)C2=O)cc1 (stereo not given) the results were Pf growth 96h -1%, Pf growth 48h 2%, MARV entry inh 10%, HCV inh -1%, Lassa entry inh inconclusive and HCMV antiviral -27.
`O=C(c1ccc(S(=O)(=O)c2ccccc2Cl)c([N+](=O)[O-])c1)N1CCN(Cc2ccccc2)CC1` gave Pf growth 96h inconclusive, Pf growth 48h inconclusive, MARV entry inh inconclusive, HCV inh inconclusive, Lassa entry inh inconclusive and HCMV antiviral -85*.
`O=[N+]([O-])c1cnn(-c2nc(-c3ccco3)cc(C(F)(F)F)n2)c1` gave Pf growth 96h 12µM*, Pf growth 48h -8%, MARV entry inh -2%, HCV inh -24%, Lassa entry inh inconclusive and HCMV antiviral -97*.
For CCCCCc1nc2c(c(=O)c3ccccc3n2C)c(=O)n1Cc1ccc(OC)cc1 the results were Pf growth 96h inconclusive, Pf growth 48h inconclusive, HCV inh inconclusive and HCMV antiviral 23.
Cc1cc(C)c(C)c(S(=O)(=O)NCc2ccc(C(=O)N3CCOCC3)cc2)c1C was read as Pf growth 96h 43%, Pf growth 48h 8.3µM*, MARV entry inh -16%, HCV inh 5%, Lassa entry inh 0% and HCMV antiviral -11.
CC1=Nc2ccccc2N=C(NC(=O)c2ccccc2)C1c1ccccc1 (stereo not given) was read as Pf growth 96h inconclusive, Pf growth 48h 4.1µM*, MARV entry inh inconclusive, HCV inh inconclusive, Lassa entry inh -5% and HCMV antiviral -17.
`COc1ccc(Cn2c(-c3ccccc3C)nc3c(c(=O)c4ccccc4n3C)c2=O)cc1` gave HCV inh 8% and HCMV antiviral 15.
For CC(C)CCn1c(=O)c2cccnc2n(CC(=O)Nc2ccccc2F)c1=O the results were MARV entry inh 7%[46.1 µM] and HCMV antiviral inconclusive.
For CCNc1nc(NCc2ccc(F)cc2)c2cnn(C)c2n1 the results were Lassa entry inh -22%[46.1 µM] and HCMV antiviral inconclusive.

High-throughput results: PubChem, National Center for Advancing Translational Sciences (NCATS)
